The supplement of paper PMC12669797
Several values for one entry are separate records, joined by “and”; a condition that tells them apart may be missing. Equal values may be shown once. Where a name gives a salt, the structure may show the parent alone. ± gives the standard deviation of the averaged measurements.

Experiments:
ES2 = assay: cell viability relative to DMSO control (MTS) (fraction of DMSO control); higher = more viable cells / less growth inhibition; conditions: 10 µM; 48 h
In short: (§1)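 Viability values are fractions of the vehicle-treated control. They come from an MTS assay run per the manufacturer's instructions on TOV-21G and ES2 clear cell carcinoma cells, seeded at 5000 cells per well in 96-well plates. Each compound of a 367-member […] library was added at 10 µM final after 24 h of growth, and the readout was taken after a further 48 h.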

TOV-21G = assay: as above; conditions: 10 µM; 48 h
In short: as §1

Row | SMILES | cell viability (ES2) | cell viability (TOV-21G)
1 | O=C(O)c1nn(Cc2ccc(Cl)cc2Cl)c2ccccc12 [Lonidamine] | 0.925 | 1.09
2 | N=C(N)NN [Aminoguanidine, HCl] | 0.55 | 0.337
3 | CO[C@@H]1C[C@@H](C[C@H]2CC[C@H](C)[C@H]([C@@H](C)C(=O)O)O2)O[C@]2(O[C@](C)([C@H]3CC[C@@](C)([C@@H]4O[C@@H]([C@H]5O[C@@](O)(CO)[C@H](C)C[C@@H]5C)C[C@@H]4C)O3)C[C@H]2C)[C@@H]1C [Nigericin] | 0.437 | 0.344
4 | COC(=O)C1(OC)CC2OC1(C)n1c3ccccc3c3c4c(c5c6ccccc6n2c5c31)C(=O)N(C)C4 (stereo not given) | 1 and 1.11 | 0.914 and 1.01
5 | CCC1(c2ccc(N)cc2)CCC(=O)NC1=O (stereo not given) [Aminoglutethimide] | 1.08 | 0.918
6 | NC(=S)N/N=C\c1coc2ccccc2c1=O.[Cl][Cu][Cl] [Akt Inhibitor XI] | 1.23 | 0.935
7 | CC[C@@]1([C@@H]2O[C@@H]([C@H]3O[C@@](O)(CO)[C@H](C)C[C@@H]3C)C[C@@H]2C)CC[C@H]([C@]2(C)CC[C@]3(C[C@H](O)[C@@H](C)[C@@H]([C@@H](C)[C@@H](OC)[C@H](C)C(=O)O)O3)O2)O1 [Monensin] | 0.419 | 0.368
8 | COc1ccc2c3c([nH]c2c1)[C@H](C=C(C)C)N1C(=O)[C@@H]2CCCN2C(=O)[C@@H]1C3 [Fumitremorgin C] | 0.945 | 0.838
9 | COC[C@H]1OC(=O)c2coc3c2[C@@]1(C)C1=C(C3=O)[C@@H]2CCC(=O)[C@@]2(C)C[C@H]1OC(C)=O [Wortmannin] | 0.956 ± 0.059 | 0.6 ± 0.027
10 | C[C@@]12C(=O)OC(=O)[C@]1(C)[C@H]1CC[C@@H]2O1 [Cantharidin] | 0.495 | 0.403
11 | O=C1NC(=O)c2c1c1c3ccccc3n3c1c1c2c2ccccc2n1[C@H]1CC[C@@H]3O1 | 0.973 and 1.25 | 1.01 and 1.24
12 | CC[C@H]1/C=C/C=C/C[C@@H](C)[C@H](O)[C@@](C)(O)C(=O)[C@@H](C)[C@H](O)[C@@H](C)C(=O)[C@@H](C)[C@H](O)[C@@H](C)/C=C/C(=O)O[C@@H]2[C@H](C)[C@H](CC1)O[C@]1(CC[C@H](C)[C@H](C[C@@H](C)O)O1)[C@H]2C [Oligomycin] | 0.67 | 0.535
13 | CC(C)(C)c1cc(C=C(C#N)C#N)cc(Br)c1O | 0.94 ± 0.18 | 1.09 ± 0.034
14 | CC(C)(O)/C=C/C(=O)[C@](C)(O)[C@H]1[C@H](O)C[C@@]2(C)[C@@H]3CC=C4[C@@H](C=C(O)C(=O)C4(C)C)[C@]3(C)C(=O)C[C@]12C [Cucurbitacin I] | 0.393 | 0.328
15 | C[C@]12CCC(=O)C(O)=C1CC[C@@H]1[C@@H]2CC[C@]2(C)C(=O)CC[C@@H]12 [Formestane] | 1.11 | 1.32
16 | N.N.[Cl][Pt][Cl] [Cisplatin] | 0.794 | 1.09
17 | CO/C1=C\C(C)=C\[C@@H](C)[C@@H](O)[C@@H](C)C/C(C)=C/C=C/[C@H](OC)[C@@H]([C@@H](C)[C@@H](O)[C@H](C)[C@@]2(O)C[C@@H](O)[C@H](C)[C@@H](C(C)C)O2)OC1=O [Bafilomycin A1] | 0.467 | 0.395
18 | C#CCN(C)C(C)Cc1ccccc1 (stereo not given) [Deprenyl] | 1.12 | 1.01
19 | C[C@H]1CCC/C=C/[C@@H]2C[C@H](O)C[C@H]2[C@H](O)/C=C/C(=O)O1 [brefeldin A] | 0.355 | 0.407
20 | CC[C@@]1(O)C(=O)OCc2c1cc1n(c2=O)Cc2cc3ccccc3nc2-1 [Camptothecin] | 0.527 | 0.267
21 | O=C1C2CCN(CC2)C1(CO)CO | 1.01 | 1.1
22 | C[C@H](CCC(=O)O)C[C@H](C)C[C@H](C)C(=O)/C=C(\O)[C@H](C)C[C@H](C)C/C=C/[C@@H](C)[C@@H](O)[C@@H](C)[C@@H](O)C[C@@H]1CC[C@@](C)([C@H]2CC[C@@](C)([C@@H](C)O)O2)O1 [Ionomycin] | 0.54 | 0.501
23 | CN1C(=O)[C@]2(Cc3cn([C@]45C[C@@]67SS[C@@](CO)(C(=O)N6[C@H]4Nc4ccccc45)N(C)C7=O)c4ccccc34)SS[C@@]1(CO)C(=O)N2C [Chetomin] | 0.32 | 0.254

Row | SMILES | cell viability (ES2) | cell viability (TOV-21G)
24 | CC(C)[C@@H]1NC(=O)[C@H](C)OC(=O)[C@@H](C(C)C)NC(=O)[C@@H](C(C)C)OC(=O)[C@H](C(C)C)NC(=O)[C@H](C)OC(=O)[C@@H](C(C)C)NC(=O)[C@@H](C(C)C)OC(=O)[C@H](C(C)C)NC(=O)[C@H](C)OC(=O)[C@@H](C(C)C)NC(=O)[C@@H](C(C)C)OC1=O [Valinomycin] | 0.482 | 0.355
25 | O=C1Nc2ccccc2C2(CCN(CCc3ccc(C(F)(F)F)cc3)CC2)O1 | 0.915 | 1.12
26 | CC1=C2C(=O)[C@H]3[C@@H](CC=C4C[C@@H](O)CC[C@@]43C)[C@@H]2CC[C@]12O[C@@H]1C[C@H](C)CN[C@H]1[C@H]2C [Jervine] | 1.04 | 1.64
27 | C=C1[C@@H](C)[C@H]2[C@H](Cc3ccccc3)NC(=O)[C@]23[C@H](OC(C)=O)/C=C/[C@@](C)(O)C(=O)[C@@H](C)C/C=C/[C@H]3[C@@H]1O [Cytochalasin D] | 0.498 | 0.472
28 | C=C(C)[C@H]1Cc2c(ccc3c2O[C@@H]2COc4cc(OC)c(OC)cc4[C@@H]2C3=O)O1 [Rotenone] | 0.491 | 0.666
29 | C[C@@]1(CO)[C@H](O)CC[C@@]2(C)[C@H]1CC[C@H]1C[C@@H]3C[C@@]12CC[C@]3(O)CO [Aphidicolin] | 0.419 | 0.869
30 | C/C(O)=C(\C#N)C(=O)Nc1cc(Br)ccc1Br | 1.06 ± 0.013 | 1.34 ± 0.19
31 | CN1C(=O)CN=C(c2ccc(Cl)cc2)c2cc(Cl)ccc21 | 1.1 | 0.825
32 | O[C@H]1[C@H]2[C@H](O)CCCN2C[C@H]1O [Swainsonine] | 0.98 | 0.689
33 | CC(=O)N[C@H]1[C@@H](O[C@@H]2O[C@H](CC(O)[C@H]3O[C@@H](n4ccc(=O)[nH]c4=O)[C@H](O)[C@@H]3O)[C@H](O)[C@H](O)[C@H]2NC(=O)/C=C/CC(C)C)O[C@H](CO)[C@@H](N)[C@@H]1O (stereo not given in full) [Tunicamycin] | 1.19 | 1.03
34 | C[C@H]1O[C@@H](n2cnc3c(N)ncnc32)C[C@@H]1O [2',5'-dideoxyadenosine] | 0.972 | 1.05
35 | CN[C@@H]1C[C@H]2O[C@@](C)([C@@H]1OC)n1c3ccccc3c3c4c(c5c6ccccc6n2c5c31)C(=O)NC4 [Staurosporine] | 0.301 | 0.239
36 | COc1ccc(C[C@H]2NC[C@H](O)[C@H]2OC(C)=O)cc1 [anisomycin] | 0.394 | 0.372
37 | C/C=C(/C)C(=O)O[C@H]1C(C)=C2[C@H]([C@@H]1OC(=O)CCCCCCC)[C@@](C)(OC(C)=O)C[C@H](OC(=O)CCC)[C@@]1(O)[C@H]2OC(=O)[C@@]1(C)O [Thapsigargin] | 0.505 | 0.348
38 | CNc1ccc2oc(C[C@H]3O[C@@]4(CC[C@H]3C)O[C@H]([C@H](C)C(=O)c3ccc[nH]3)[C@H](C)C[C@H]4C)nc2c1C(=O)O | 0.425 | 0.284
39 | CC(C)(c1ccc(OCC2CO2)cc1)c1ccc(OCC2CO2)cc1 (stereo not given) | 0.975 | 1.27
40 | N[C@@H]1C[C@H]1c1cc(F)cc(F)c1OCc1ccccc1 [S2101 (LSD1 inhibitor II)] | 0.792 | 1.04
41 | CC1=C2C[C@H]3[C@@H](CC=C4C[C@@H](O)CC[C@@]43C)[C@@H]2CC[C@]12O[C@@H]1C[C@H](C)CN[C@H]1[C@H]2C [cyclopamine] | 0.92 | 0.927
42 | Cc1sc2c(c1C)C(c1ccc(Cl)cc1)=N[C@@H](CC(=O)OC(C)(C)C)c1nnc(C)n1-2 | 0.502 | 0.305
43 | C[C@@H]1O[C@@H](O[C@H]2C[C@@H](O)[C@]3(CO)[C@H]4[C@H](O)C[C@]5(C)[C@@H](C6=CC(=O)OC6)CC[C@]5(O)[C@@H]4CC[C@]3(O)C2)[C@H](O)[C@H](O)[C@H]1O [Ouabain] | 0.439 | 0.279
44 | C[C@@H]1C[C@@H]([C@H](O)CC2CC(=O)NC(=O)C2)C(=O)[C@@H](C)C1 [Cycloheximide] | 0.547 | 0.373
45 | CN(N=O)c1cc(O)ccc1O [Dephostatin] | 1.14 | 1.02
